# IL-1B inflam inh – qHTS for Inhibitors of Inflammasome Signaling: IL-1-beta AlphaLISA Primary Screen; THP-1 LPS/ATP IL-1B secretion, AlphaLISA, 16 h; active compounds read low; activity change, % at 57.5 µM; 360,000 compounds, 4.7% hits; in the data active = activity change below about -50%; inconclusive = mostly about -30% to -49%
#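 THP-1 cells pretreated 1 hr with compounds (up to 57.5 uM final), then stimulated with LPS (250 ng/mL final) plus ATP (1.25 mM final); secreted IL-1B measured by AlphaLISA after 16 hr, decreased signal indicating inhibition.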
# TDP1 cell CPT – qHTS for Inhibitors of human tyrosyl-DNA phosphodiesterase 1 (TDP1): qHTS in cells in presence of CPT; 420,000 compounds, 12% hits; chicken DT40 Tdp1-/-;hTDP1 cells + 20 nM CPT, ATP luminescence, 48 h; Potency, µM (highest dose often 46.2 µM), usual class: inhibitors; AID 686979, 2013; note: nearly all actives have a fitted effect of over 55% in size
#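 Chicken DT40 Tdp1-/- cells stably complemented with human TDP1 were seeded at 400 cells/well in medium containing 20 nM camptothecin, exposed to pin-transferred compounds, and grown at 37 °C for at least 48 hr. Viability was read as ATP luminescence.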
# HT1080 IDH1KD tx – qHTS for induction of synthetic lethality in tumor cells producing 2HG: qHTS for the HT-1080-IDH1KD cell line; 360,000 compounds, 2% hits; Potency, µM (series often up to 46.1 µM), most hits filed as cytotoxic; AID 686971, 2013; HT-1080 IDH1 knockdown viability, ATP luminescence, 48 h
#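 After a 2 h attachment period, IDH1KD HT-1080 cells took pin-transferred compound for 48 h at 37 °C; ATP-based luminescence after 10 min room-temperature reagent incubation reported viability.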
# HT1080NT lethal – qHTS for induction of synthetic lethality in tumor cells producing 2HG: qHTS for the HT-1080-NT fibrosarcoma cell line | HT-1080-NT fibrosarcoma viability, CellTiter-Glo ATP luminescence, 48 h | Potency, µM (titrated, usually from 46.1 µM), hits mostly cytotoxic | 360,000 compounds, 1.6% hits;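 note: NT is the 2HG producing partner of a matched IDH1 knockdown line; nearly all actives have a fitted effect of over 55% in size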
#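 Luminescent CellTiter-Glo readout after 48 hours of compound exposure at 37 degrees C defined viability of HT-1080-NT cells. Activity was normalized to DMSO wells and cell-free media wells; concentration-response curves were fitted and assigned curve classes.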
# TDP1 cell noCPT – qHTS for Inhibitors of human tyrosyl-DNA phosphodiesterase 1 (TDP1): qHTS in cells in absence of CPT | DT40 Tdp1-/- hTDP1 cells, no CPT, ATP luminescence, 48 h | Potency, µM (series often up to 46.2 µM), hits mostly inhibitors | 420,000 compounds, 15% hits | AID 686978, 2013; note: nearly all actives have a fitted effect of over 55% in size
#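 Growth kinetics read by CellTiter-Glo luminescence after ≥48 hr at 37 °C. Cells: DT40 Tdp1-/- stably carrying human TDP1, 400 per well, compound exposure in the absence of CPT (DMSO vehicle).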
# Numbers stand for hits; . = inactive; ? = inconclusive; / = no result shown; ! = not confirmed by another sample; [ ] = remark or other dose. Sampled rows, rich in hits. Any-hit rate of the full collection: about 19%. Unless noted, calls come from the whole dose curve; as a rule, active = well fitted curve in the direction sought with a large enough effect; inconclusive = small, poorly fitted or top-dose-only effect, or another doubt; inactive = no such curve, though single readings can be large; an effect the other way counts as inactive or inconclusive.
SMILES,IL-1B inflam inh,TDP1 cell CPT,HT1080 IDH1KD tx,HT1080NT lethal,TDP1 cell noCPT
CC(C)(C)SCCNC(=O)c1ccc(Cl)c([N+](=O)[O-])c1,?,?,.,.,16µM
Cc1nc(N2CCN(c3ccccn3)CC2)c2c(C)c(C(=O)Nc3c(F)cc(F)cc3Br)sc2n1,.,16µM,.,.,13µM
O=C(Cn1cc(S(=O)(=O)Cc2ccc(F)cc2)c2ccccc21)NCc1ccccc1Cl,/,?,/,/,21µM
COc1ccc(C2CC(c3cccc(Br)c3)=NN2c2ccc(S(N)(=O)=O)cc2)cc1 (stereo not given),.,26µM,?,?,?
CC(C)=CC1C(C(=O)Nc2ccc(S(=O)(=O)N3CCOCC3)cc2)C1(C)C (stereo not given),-64,?,.,.,?
COc1ccc(S(=O)(=O)N2CCN(C(=S)NC3CCCCC3)CC2)cc1,.,.,.,.,.
ClC1CCCCC1n1nnc2ccccc21 (stereo not given),.,.,.,.,.
CCCn1cc(S(=O)(=O)c2ccc(OC)cc2)c(=O)c2cc(OC)ccc21,.,.,.,.,.
CCc1cc(C(=O)NCC2Cc3cccc(-c4ccc(C(=O)OC)cn4)c3O2)no1 (stereo not given),/,.,/,/,.
CN(C)S(=O)(=O)c1cccc(NC(=S)NCc2ccco2)c1,.,.,.,.,.
C=CCNC(=S)Nc1ccc(C)c(S(=O)(=O)N2CCCCC2)c1,.,.,.,.,.
CCCN1CCN(CCCNC(=O)Cn2nc(-c3ccccc3)ccc2=O)CC1,.,.,.,.,.
COc1ccc2[nH]c3c(=O)n(Cc4ccc(C(=O)N5CCCC5)cc4)c(=S)[nH]c3c2c1,.,?,.,.,?
Cc1ccc(S(=O)(=O)c2c(N)n(CCCN(C)C)c3nc4ccccc4nc23)cc1,.,?,.,.,?
O=C(/C=C/c1ccccc1)Nc1cccc(S(=O)(=O)Nc2ccccc2F)c1,-54,15µM,.,.,15µM
O=C1N=C(N2CCN(c3ccccc3)CC2)S/C1=C\c1cn[nH]c1-c1ccccc1,.,21µM,.,.,13µM
O=C(c1ccc(F)cc1)N1CCN(c2cc(N3CCCCC3)c(F)cc2[N+](=O)[O-])CC1,-82.8,?,?,.[9.24 µM],?
COc1cccc(C(=O)NCC(c2cccs2)N2CCc3ccccc32)c1 (stereo not given),?,13µM,.,.,?
CCCCCCSc1ccc(-c2nc3cc(C)ccn3c2NC2CCCCC2)cc1,-70!,18µM,.,.,12µM
COc1ccc(-c2nn(Cc3ccccc3)cc2C(=O)N2CCN(c3ncccn3)CC2)cc1,.,?,.,.,?
CCN(CC)S(=O)(=O)c1cc(-c2nnc(Nc3ccc(OC)c(C(N)=O)c3)c3ccccc23)ccc1C,/,18µM,/,/,?
CCOc1ccccc1CNC(=O)CCn1ccc2cc(S(=O)(=O)N3CCCCC3)ccc21,.,16µM,.,.,29µM
Cc1ccccc1-c1cc(C(=O)N/N=C/c2cccnc2)c2ccccc2n1,.,?,.,.,?
CCCC1=[N+](CC(=O)c2ccc(C)cc2)CCn2cccc21,.,?,.,.,18µM
CCc1ccc(Nc2nc3ccccc3c3nnc(C)n23)cc1,/,8.2µM,/,/,10µM
SMILES,IL-1B inflam inh,TDP1 cell CPT,HT1080 IDH1KD tx,HT1080NT lethal,TDP1 cell noCPT
O=C(NCc1ccccc1)C1CCCN(c2ncnc3c2nc2n3CCCCC2)C1 (stereo not given),.,?,.,.,20.6µM
COc1ccc2cc3c(N)nn(C(=O)c4ccc(F)cc4Cl)c3nc2c1,/,9.2µM,/,/,8.2µM
COc1ccc(S(=O)(=O)NNC(=O)C2CC(c3cccnc3)=NO2)cc1 (stereo not given),.,.,.,.,.
COc1ccc(/C=C/C(=O)c2cc3c(cc2N)OCO3)cc1,.,?,?,?,23µM
C/C(CS(=O)(=O)c1ccc(Cl)cc1)=N/NC(N)=S,.,.,.,.,.
CC(=O)CCc1oc2ccc(NC(C)=O)cc2c1-c1ccc(C)o1,.,.,.,.,.
Cc1ccccc1CN1CCN(S(=O)(=O)c2cccs2)CC1,.,.,.,.,?
COc1ccc(OC)c(NC(=O)C(NS(=O)(=O)c2ccc3c(c2)CCCC(=O)N3)C(C)C)c1 (stereo not given),/,.,/,/,.
Cc1ccc(C(=O)/C=C/NNC(=O)c2ccccc2O)cc1,.,16µM,.,.,?
COc1ccc(-c2c(C)nn3c(N)c(-c4ccccc4)cnc23)cc1OC,?,5.8µM,.,.,6.51µM
O=C(Nc1ccc(CN2CCOCC2)cc1)c1ccc(Br)cc1,.,.,.,.,.
Cc1nc2ccccc2c(=O)n1/N=C/c1cc(Br)ccc1O,.,?,?,?,?
O=C(c1ccccn1)N1CCCC(N2CCN(c3ccc(F)cc3)CC2)C1 (stereo not given),.,.,.,?,.
Cc1ccc(S(=O)(=O)N2CCCCC2)cc1NC(=O)Cn1cc(C(F)(F)F)ccc1=O,.,.,.,.,.
Cc1ccc(S(=O)(=O)N(C)C)cc1NC(=S)NNC(=O)C(N)=O,.,.,?,.,.
O=C(NC1CCCCC1)C1c2ccccc2OCC(=O)N1C1CC1 (stereo not given),.,.,.,.,.
O=C(NCc1ccc(Cl)cc1)c1ccc2ccccc2n1,.,.,.,.,.
Cc1ccc(S(=O)(=O)NC(CC(=O)NCC2CCCO2)c2ccccc2)cc1 (stereo not given),.,.,.,.,.
C=CC[C@@H](CC(=O)N[C@H](CO)Cc1ccccc1)C(=O)N[C@@H](C)COC(=O)[C@@H](CC=C)Cc1ccc(F)cc1,.,?,.,.,18.4µM
Cc1onc(-c2ccccc2)c1C(=O)OCC(=O)N(C)c1ccccc1,.,.,.,.,.
COc1ccc(C(=O)N2CCCC(c3nc(-c4cc(OC)c(OC)c(OC)c4)no3)C2)cc1 (stereo not given),.,21µM,.,.,?
CCOc1cc(-c2noc(-c3ccncc3)n2)cc(Br)c1OC,.,?,?,?,16µM
CC(NS(C)(=O)=O)C(c1cccs1)N1CCN(Cc2ccccc2)CC1 (stereo not given),.,?,.,.,?
COc1ccccc1N1CCN(C(CNS(=O)(=O)c2cc(F)ccc2F)c2cccnc2)CC1 (stereo not given),.,.,.,.,.
Oc1ccc(/C=N/Nc2ccc(C(F)(F)F)cn2)cc1,-94.8,?,?,?,.
CC(C)C(=O)NC(Nc1cc(C(F)(F)F)ccc1Cl)C(Cl)(Cl)Cl (stereo not given),.,?,.,.,26µM
